MgrA DNA FP: S. aureus MgrA activity modulators, primary screen, biochemical, S. aureus Newman, fluorescence polarization; MgrA-DNA binding; inhibition, % (concentration not given with the values); 84,000 compounds, 0.13% hits; in the data active means inhibition above about 30%, passing the limit was not always enough;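 further: 0% = protein plus DNA without compound and 100% = DNA alone without protein; higher means less MgrA bound to DNA so lower polarization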
An asterisk follows results filed as active. Only a selection was taken, and hits are over-represented in it overall.

SMILES	MgrA DNA FP
CC1=CC(=O)N(c2cscc2C)C1=O	1.4
Cc1ccc(C)n1C(CC(=O)O)c1ccsc1 (stereo not drawn)	61.3*
O=C(NCCCO)Nc1ccc2nc(-c3ccco3)c(-c3ccco3)nc2c1	77.5*
Cc1nnc(SCCCC(=O)c2ccc(C(C)(C)C)cc2)s1	-0.8
CC(C)c1cc(C(C)C)c(S(=O)(=O)NCCCN2CCOCC2)c(C(C)C)c1	-0.9
COc1ccccc1-n1c2nc3ccccc3nc2c2c(=O)n(C3CCCC3)cnc21	1.4
O=C(O)c1ccc(N2CCCC2)cc1	-5.6
COc1c(Br)cc(-c2noc(CSC)n2)cc1Br	-0.1
CN(C)Cc1ccccc1C(O)c1ccccc1 (stereo not drawn)	-0.2
COc1ccc(N(/N=C2\Oc3ccc4c(C)cc(=O)oc4c3C2=O)C(C)=O)cc1	-1.8
Cn1c(SCC(=O)c2ccc(F)cc2)nnc1-c1ccco1	-3.6
NC(=O)c1ccccc1NC(=O)CCCOc1ccc(Cl)cc1Cl	0.6
COc1cc(CNC2C3CC4CC(C3)CC2C4)ccc1OCc1cccs1 (stereo not drawn)	0.0
O=C(CSc1nc2ccc(NC(=O)c3ccccc3F)cc2s1)NC1CC1	-2.9
Cc1ccc(C)n1CCN1CCN(S(=O)(=O)Cc2ccc(Cl)cc2)CC1	0.9
CCOC(=O)c1c(C)n(C)c2c1cc(OC(=O)c1ccc(C(C)(C)C)cc1)c1ccccc12	1.3
CCOc1ccc(C(=O)CSc2nnc(-c3ccco3)c(-c3ccco3)n2)cc1NC(=O)CC	91.9*
CN(Cc1ccccc1)Cc1ccccc1O	0.2
CC(C)c1ccc(/C=C/C(=O)O)cc1	-0.3
NC(=O)c1ncn([C@@H]2O[C@H](CO)[C@H](O)C2O)n1 (stereo partly drawn)	-1.2
CCc1ccc2c(c1)c1nnc(SCC(=O)c3ccc(OC)cc3)nc1n2C	-1.1
O=C(O)CNC(=O)C(O)(c1ccccc1)c1ccccc1	-0.8
CN(C)Cc1cc(O)c(CN(C)C)cc1O	54.6*
CC(=O)Nn1c(=O)[nH]c2ccccc2c1=O	0.6
COc1ccc(OC)c(-c2cc(C(N)=O)on2)c1	8.1
SMILES	MgrA DNA FP
CCN1C(=O)CC(c2ccc(OC)cc2)Sc2ccccc21 (stereo not drawn)	-2.4
COc1ccc(NC(=O)/C(C#N)=C/C=C/c2ccco2)cc1	1.6
Cc1ccc(C)n1-c1ccc(C(=O)O)cc1	99.5*
O=C(CSc1nnc(-c2ccoc2)c(-c2ccoc2)n1)c1ccc(N2CCCC2=O)cc1	41.5
CC(C)=CCSc1nc2sc3c(c2c(=O)[nH]1)CCCC3	2.4
O=C1COc2ccc(C(=O)CSc3nnc(-c4ccoc4)c(-c4ccoc4)n3)cc2N1	44.2
COc1ccc([C@H]2Sc3ccccc3N(CCN(C)C)C(=O)[C@H]2OC(C)=O)cc1	96.2*
COc1ccc(C(=O)N2CC(C)N(C(=O)c3ccc(OC)c(OC)c3)CC2C)cc1OC (stereo not drawn)	1.1
Cc1c(=O)n(OCc2ccc(Cl)cc2)c2ccccc2[n+]1[O-]	0.2
O=C(/C=C/c1ccccc1)Nc1nc2c(s1)CCCC2	0.0
CC(C)OC(=O)c1ccc(NC(=O)c2ccc(Cn3cc(Cl)cn3)cc2)cc1	-0.4
O=C1OC(c2cccc(F)c2)=N/C1=C\c1cccc2ccccc12	8.9
CN(C)c1nc(NCCNS(=O)(=O)c2ccc(Cl)cc2)nc(N(C)C)n1	-1.0
N#CC(Nc1ccc(I)cc1)c1ccccc1 (stereo not drawn)	-0.2
O=C(Nc1ccc(N2CCOCC2)cc1)Nc1ccc2nc(-c3ccco3)c(-c3ccco3)nc2c1	2.4
CC1=NN(c2cccc(C(=O)O)c2)C(=O)/C1=C/c1ccc(-c2cccc(Cl)c2C)o1	96.0*
CC(C)(C)C(=O)C1C2C3COC(O3)C(=O)C2C2C=Cc3ccccc3N21 (stereo not drawn)	41.5*
CCn1c(SCC(=O)c2ccccc2)nnc1-c1ccco1	-1.2
Cc1cc(C(O)(C(F)(F)F)C(F)(F)F)c(C)n1-c1ccccc1	0.9
COc1ccc(C2Sc3ccccc3N(CCN(C)C)C(=O)C2OC(C)=O)cc1 (stereo not drawn)	0.9
N#Cc1c(=O)n(O)c2ccccc2[n+]1[O-]	48.6*
O=C1C=CC(=O)C(Sc2nnnn2-c2ccccc2)=C1	74.9*
CC(Sc1nnnn1-c1ccccc1)C(=O)O (stereo not drawn)	-2.5
O=C(O)CC(c1ccsc1)n1cccc1 (stereo not drawn)	0.1
COc1ccc(-n2cc(-c3ccccc3)nc2SCC(=O)c2ccccc2)cc1	1.7
SMILES	MgrA DNA FP
Cc1nn(-c2ccccc2)nc1-c1nnc(-c2ccc(Cl)cc2)o1	2.6
CCOC(=O)c1ccc2c(c1)C1C=CCC1C(c1ccccc1F)N2 (stereo not drawn)	-1.4
CCC(=O)Nc1ccc(C(=O)CSc2ncc(C#N)c(N)n2)cc1OC	2.8
c1ccc(CSc2nnnn2-c2ccccc2)cc1	10.9
COc1ccc(CCNC2=CC(=O)OC23CCCCC3)cc1OC	1.1
COc1ccc(C(=O)CSc2nnc(-c3ccco3)c(-c3ccco3)n2)cc1	50.9*
CC(C)c1cc2cc(/C=C/C(=O)O)c(O)cc2o1	60.4*
CCOC(=O)c1oc2c(c1C)/C(=N/OC(=O)c1ccccc1Cl)CCC2	-1.3
O=C(COC(=O)C1(c2ccc(F)cc2)CCCC1)NC1CCCC1	0.2
CSC(SC)=C(C#N)S(=O)(=O)c1ccc(Cl)cc1	0.2
N#C/C(=C\C=C\c1ccco1)C(N)=S	99.9*
Cc1ccc(C)n1C(CC(=O)O)c1ccc(F)cc1 (stereo not drawn)	31.4
O=C(Nc1nc2c(s1)CCCC2)c1ccncc1	41.7*
CC(C)(O)C1Cc2cc(/C=C/C(=O)O)c(O)cc2O1 (stereo not drawn)	20.1
Cc1ccc(C(=O)Nc2nc3c(s2)CCCC3)cc1	0.3
Clc1ccc(C2=Nc3cccc4cccc(c34)N2)cc1	3.9
Cc1cc(C)n(-c2ccc(C(=O)O)cc2)n1	-0.5
O=c1c(Oc2ccccc2)coc2cc(OCc3ccccc3)ccc12	-2.5
COc1cccc(-c2nn(-c3ccccc3)c3c2cnc2ccccc23)c1	0.2
COC(=O)N1c2ccccc2C=CC1C#N (stereo not drawn)	2.1
O=C(CSc1ccccn1)NCCOc1ccccc1	7.7
O=C(NCCSCc1ccco1)Nc1cc(Cl)cc(Cl)c1	0.3
COc1ccc(/C=C2/SC(=S)N(CCC(=O)Nc3c(C)n(C)n(-c4ccccc4)c3=O)C2=O)cc1	0.5
CCN(CC)c1ccc(NS(=O)(=O)c2cccs2)cc1	-0.2
CC1=NN(c2cccc(C(=O)O)c2)C(=O)/C1=C\c1ccc(-c2cc([N+](=O)[O-])ccc2C)o1	1.9
SMILES	MgrA DNA FP
CC1=NN(c2cccc(C(=O)O)c2)C(=O)/C1=C\c1ccc(-c2ccc(Cl)c(C(=O)O)c2)o1	8.0
CC(C)c1ccc([C@@H]2Nc3ccc(C(=O)O)cc3[C@@H]3C=CC[C@@H]32)cc1	46.7*
CCNc1nc(N(C#N)CC)nc(N2CCOCC2)n1	0.7
O=C(NC(=S)Nc1ccc(-c2nc3ccccc3o2)cc1)c1ccc(F)cc1	2.7
CCOC(=O)CN1NC(CC)(c2ccccc2)NC1=S (stereo not drawn)	-2.0
CC1(C)CC(=O)C2=C(C1)NC1=C(C(=O)CC(C)(C)C1)C2c1cccs1	2.7
N#CC(C#N)=C(N)/C(C#N)=C/c1ccco1	1.2
O=C(CSc1nnc(-c2ccoc2)c(-c2ccoc2)n1)c1ccc(-c2ccccc2)cc1	71.1*
OC(COc1ccc(Cl)cc1)CN1CCc2ccccc2C1 (stereo not drawn)	-1.3
Cc1ccccc1-c1nnn(CC(=O)NC2CCCCC2)n1	1.8
O=c1c(-c2ccc(Oc3ccccc3)cc2)[n+]([O-])c2ccccc2n1O	5.0

Screening results from PubChem BioAssay.
